# According to PubChem BioAssay:
# “And” between values parts separate entries of the source, which are not always exact repeats. Identical values can stand only once. For some assays here: Measured potencies and affinities stand elsewhere. The source made the active and inactive calls.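 The calls were made as follows, unless noted: active = dose-response curve with midpoint inside the tested range, moderate steepness, significant amplitude and little compound fluorescence or bead-attachment interference; inactive = the rest.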
# Assays:
# [1] = target: Cell division control protein 42 homolog (Homo sapiens) (UniProt P60953); experiment: inhibition of fluorescent GTP binding to constitutively active Cdc42 – biochemical, multiplex bead flow cytometry, Bodipy-FL-GTP, dose response (AID 1333;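 active = fitted half-maximal concentration within the tested dose range, moderate curve steepness, a statistically real signal drop, and little compound fluorescence or tag-binding interference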); conditions: bead-based flow cytometry; series mostly up to 100 µM
# Chain of Cell division control protein 42 homolog (Homo sapiens) (P60953 whole entry, looked up): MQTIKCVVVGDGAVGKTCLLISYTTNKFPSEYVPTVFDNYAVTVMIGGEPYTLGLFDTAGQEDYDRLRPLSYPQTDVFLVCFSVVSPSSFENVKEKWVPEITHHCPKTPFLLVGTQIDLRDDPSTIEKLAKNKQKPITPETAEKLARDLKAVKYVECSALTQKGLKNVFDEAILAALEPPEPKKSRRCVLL
# [2] = target: GTPase HRas (Homo sapiens) (UniProt P01112); experiment: Ras wt fluorescent GTP loading blockade – biochemical, wildtype, multiplex bead flow cytometry, dose response (AID 1335;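 active = fitted half-maximal concentration within 10 nM to 100 µM, steepness 0.5 to 2, significant signal drop, low assay interference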); conditions: bead-based flow cytometry, Bodipy-GTP binding to GST-Ras; at 100 µM (top of the series) unless noted
# Chain of GTPase HRas (Homo sapiens) (P01112 whole entry, looked up): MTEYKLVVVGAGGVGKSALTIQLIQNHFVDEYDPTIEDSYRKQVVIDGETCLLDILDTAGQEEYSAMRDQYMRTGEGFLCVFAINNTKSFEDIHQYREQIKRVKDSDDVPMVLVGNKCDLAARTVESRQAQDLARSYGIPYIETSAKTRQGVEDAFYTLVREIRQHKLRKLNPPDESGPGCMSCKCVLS
# [3] = system: Ras-related protein Rab-7a (dog), GTP binding; experiment: blockers of fluorescent GTP binding to Rab7 – biochemical, wildtype, multiplex bead flow cytometry, dose response (AID 1336; call rule not given here); conditions: bead-based flow cytometry; series mostly up to 100 µM
# [4] = target: Ras-related C3 botulinum toxin substrate 1 (Homo sapiens) (UniProt P63000); experiment: inhibition of wildtype Rac1 nucleotide loading – biochemical, multiplex bead flow cytometry, dose response (AID 1340;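 active = dose curve with midpoint inside tested range, moderate steepness, plateau gap beyond fit error, low compound glow and bead-link interference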); conditions: GST-Rac1 beads, Bodipy-FL-GTP binding; at 100 µM (top of the series) unless noted
# [5] = target: GTPase HRas (Homo sapiens) (UniProt P01112); experiment: blockade of GTP loading onto mutant Ras – biochemical, activated mutant, multiplex bead flow cytometry, dose response (AID 1341); conditions: bead-based flow cytometry, Bodipy-FL-GTP binding; series mostly up to 100 µM;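 also: GST-tagged constitutively activated Ras mutant immobilized on beads and multiplexed with other GTPases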
# [6] = target: Cell division control protein 42 homolog (Homo sapiens) (UniProt P60953); experiment: inhibition of fluorescent GTP binding to wildtype Cdc42 – biochemical, multiplex bead flow cytometry, Bodipy-FL-GTP, dose response (AID 1334;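 active = fitted half-maximal concentration within the tested range, moderate curve steepness, significant signal drop, and little compound fluorescence or bead-linkage interference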); conditions: bead-based flow cytometry, Bodipy-FL-GTP binding to GST-Cdc42; at 100 µM (top of the series) unless noted
# [7] = hit retest on RPL19A-GFP reporter strain – cell-based, S. cerevisiae, flow cytometry, cherry picks, mother/daughter gates, confirmation (AID 2270;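 active = GFP response below 50% of the DMSO control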); conditions: 3 h, at 10 µM, stronger effect = lower value, 100 = same GFP as DMSO wells
# [8] = yeast TOR pathway reporter LAP4-GFP change – cell-based, cherry picks, flow cytometry, mother/daughter gates, confirmation (AID 2271;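 active = GFP response above 150% of the DMSO control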;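 also: ratio of sample to DMSO plate mean so 100% equals DMSO level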); conditions: S. cerevisiae LAP4-GFP strain, 3 h, at 10 µM, stronger effect = higher value, 100 means same as DMSO control
# [9] = TOR pathway reporter MEP2-GFP, retest of hits – S. cerevisiae, flow cytometry GFP, cherry picks, confirmation (AID 2272;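 active = GFP response above 150% of the DMSO control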;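 also: ratio of well signal to plate DMSO mean so 100% equals DMSO level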); conditions: S. cerevisiae MEP2-GFP strain, 3 h, at 10 µM, stronger effect = higher value
# [10] = yeast AGP1-GFP fluorescence change, single-dose – cell-based, flow cytometry, S. cerevisiae, cherry picks, confirmation (AID 2273;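 active = GFP response above 150% of the DMSO level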;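 also: median GFP channel fluorescence over the whole cell population gate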); conditions: S. cerevisiae AGP1-GFP strain, 3 h, at 10 µM
# [11] = TOR pathway CIT2 reporter hit retest – S. cerevisiae, GFP fusion, cherry picks, mother/daughter gates, confirmation (AID 2274;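 active = GFP response above 150% of the DMSO level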); conditions: S. cerevisiae CIT2-GFP strain, flow cytometry, 3 h, at 10 µM, stronger effect = higher value
# [12] = measured here: daughter cell gate
# [13] = measured here: mother cell gate
# [14] = measured here: daughter cell gate response
# [15] = measured here: mother cell gate response
smiles,measurement,setting,value
CCC(C(=O)NC1CCCC1)N(C(=O)Cn1nnc(-c2ccc(C)o2)n1)c1cnc2ccccc2c1 (centres undefined),outcome,[1],inactive
same,"GTP binding, percent of control",[2],60.1%
same,outcome,[3],inactive
same,"GTP binding signal, raw median fluorescence (lower = inhibition) (MCF (arbitrary fluorescence units))",[4],194
same,outcome,[5],inactive
CCn1cc(C=C2C(=O)c3ccccc3C2=O)c2ccccc21,outcome,[1],inactive
same,"fluorescence, percent of control (lower = inhibition)",[6],40.2%
same,outcome,[3],inactive
same,"GTP binding signal, raw median fluorescence (lower = inhibition) (MCF (arbitrary fluorescence units))",[4],161
same,outcome,[5],inactive
COCCn1c(=S)[nH]c2cc(C(=O)N3CCc4ccccc4C3)ccc2c1=O,outcome,[1],inactive
same,"fluorescence, percent of control (lower = inhibition)",[6],35.6%
same,"GTP binding, percent of control",[2],83.9%
same,outcome,[3],inactive
same,outcome,[5],inactive
O=C(O)c1ccccc1NCc1ccccc1Cl,outcome,[1],inactive
same,"fluorescence, percent of control (lower = inhibition)",[6],65.3%
same,"GTP binding, percent of control",[2],88.6%
same,outcome,[3],inactive
same,outcome,[5],inactive
O=C(NNC(=S)NCc1ccc(Cl)cc1)c1ccc(Br)o1,outcome,[1],inactive
same,"fluorescence, percent of control (lower = inhibition)",[6],28.8%
same,"GTP binding, percent of control",[2],74.4%
same,outcome,[3],inactive
same,outcome,[5],inactive
O=C(COc1ncnc2cc([N+](=O)[O-])ccc12)NCCc1ccc(Cl)cc1,outcome,[1],inactive
same,"fluorescence, percent of control (lower = inhibition)",[6],36.6%
same,"GTP binding, percent of control",[2],78.8%
same,outcome,[3],inactive
same,outcome,[5],inactive
COc1cc(/C=N\NC(=O)c2sc(N)nc2C)cc(OC)c1OC,outcome,[1],inactive
same,"fluorescence, percent of control (lower = inhibition)",[6],39.4%
same,"GTP binding, percent of control",[2],51.7%
same,outcome,[3],inactive
same,outcome,[5],inactive
CCN1C(c2ccccc2)=C(c2ccccc2)S/C1=C/C=C1\SC(=S)N(C)C1=O,outcome,[1],inactive
same,"fluorescence, percent of control (lower = inhibition)",[6],41.8%
same,outcome,[3],inactive
same,"GTP binding signal, raw median fluorescence (lower = inhibition) (MCF (arbitrary fluorescence units))",[4],167
same,outcome,[5],inactive
COc1cccc(-n2nnnc2S(C)(=O)=O)c1,"fluorescence, percent of control (lower = inhibition)",[6],34%
same,"GTP binding, percent of control",[2],59.3%
same,outcome,[3],inactive
same,"GTP binding signal, raw median fluorescence (lower = inhibition) (MCF (arbitrary fluorescence units))",[4],157
same,outcome,[5],inactive
CCCS(=O)(=O)c1nnnn1-c1cccc(OC)c1,outcome,[1],inactive
same,"GTP binding, percent of control",[2],71.2%
same,outcome,[3],inactive
same,"GTP binding signal, raw median fluorescence (lower = inhibition) (MCF (arbitrary fluorescence units))",[4],230
same,outcome,[5],inactive
same,GFP response vs DMSO,[7],87.7% (inactive)
same,GFP response vs DMSO,[7]; [12],84.6%
same,GFP response vs DMSO,[7]; [13],83.9%
same,GFP response relative to DMSO,[8],176% (active)
same,GFP response relative to DMSO,[8]; [14],154%
same,GFP response relative to DMSO,[8]; [15],178%
same,GFP response vs DMSO,[9],119% (inactive)
same,"GFP response, % of DMSO",[10],106% (inactive)
same,"GFP response, % of DMSO",[11],74.8% (inactive)
same,"GFP response, % of DMSO",[11]; [12],74.6%
same,"GFP response, % of DMSO",[11]; [13],65.8%
Cc1ccc(NC(=O)C2=C(c3ccccc3)S(=O)(=O)CCS2(=O)=O)cc1,"fluorescence, percent of control (lower = inhibition)",[6],22.2%
same,"GTP binding, percent of control",[2],79.3%
same,outcome,[3],inactive
same,"GTP binding signal, raw median fluorescence (lower = inhibition) (MCF (arbitrary fluorescence units))",[4],222
same,outcome,[5],inactive
CCS(=O)(=O)N1N=C(c2cccc(NS(C)(=O)=O)c2)CC1c1ccc(C)cc1 (centres undefined),outcome,[1],inactive
same,outcome,[3],inactive
same,"GTP binding signal, raw median fluorescence (lower = inhibition) (MCF (arbitrary fluorescence units))",[4],230
same,outcome,[5],inactive
same,GFP response vs DMSO,[7],100% (inactive)
same,GFP response vs DMSO,[7]; [12],99.1%
same,GFP response vs DMSO,[7]; [13],101%
same,GFP response relative to DMSO,[8],101% (inactive)
same,GFP response relative to DMSO,[8]; [14],97.5%
same,GFP response relative to DMSO,[8]; [15],100%
same,GFP response vs DMSO,[9],116% (inactive)
same,"GFP response, % of DMSO",[10],104% (inactive)
same,"GFP response, % of DMSO",[11],108% (inactive)
same,"GFP response, % of DMSO",[11]; [12],105%
same,"GFP response, % of DMSO",[11]; [13],108%
Cc1cc(NC(=O)CSc2nc(-c3ccccc3)c(C#N)c(=O)[nH]2)no1,outcome,[1],inactive
same,"fluorescence, percent of control (lower = inhibition)",[6],45.4%
same,outcome,[3],inactive
O=C(O)c1ccccc1Oc1ccccc1,outcome,[1],inactive
same,"fluorescence, percent of control (lower = inhibition)",[6],83.7%
same,"GTP binding, percent of control",[2],100%
same,"GTP binding signal, raw median fluorescence (lower = inhibition) (MCF (arbitrary fluorescence units))",[4],65
same,outcome,[5],inactive
CCOC(=O)c1nc(Nc2ccc(C(C)=O)cc2)c2ccccc2n1,outcome,[1],inactive
same,"fluorescence, percent of control (lower = inhibition)",[6],36%
same,"GTP binding, percent of control",[2],80.4%
same,outcome,[3],inactive
same,outcome,[5],inactive
Cc1ccc(-n2c(=O)cc(N3CCc4ccccc4C3)[nH]c2=O)cc1,outcome,[1],inactive
same,"fluorescence, percent of control (lower = inhibition)",[6],58.7%
same,outcome,[3],inactive
same,"GTP binding signal, raw median fluorescence (lower = inhibition) (MCF (arbitrary fluorescence units))",[4],251
same,outcome,[5],inactive
CN1C(=O)N(C)c2ccc(C=O)c3cccc1c23,outcome,[1],inactive
same,"fluorescence, percent of control (lower = inhibition)",[6],36.5%
same,"GTP binding, percent of control",[2],82.8%
same,outcome,[3],inactive
same,outcome,[5],inactive
O=C(Nc1nc(-c2ccc(S(=O)(=O)N3CCCC3)cc2)cs1)c1ccco1,outcome,[1],inactive
same,"fluorescence, percent of control (lower = inhibition)",[6],49.8%
same,"GTP binding, percent of control",[2],118%
same,outcome,[3],inactive
same,outcome,[5],inactive
O=C(O)c1cn(CCOc2ccccc2)c2ccccc12,outcome,[1],inactive
same,"fluorescence, percent of control (lower = inhibition)",[6],76.5%
same,"GTP binding, percent of control",[2],92.7%
same,outcome,[3],inactive
same,outcome,[5],inactive
CCOC(=O)c1c(NC(=O)C(=O)N/N=C/c2ccc(O)c(OC)c2)sc2c1CCCCC2,outcome,[1],inactive
same,"GTP binding, percent of control",[2],64.6%
same,outcome,[3],inactive
same,"GTP binding signal, raw median fluorescence (lower = inhibition) (MCF (arbitrary fluorescence units))",[4],184
same,outcome,[5],inactive
Cc1ccc(-n2c(-c3cnccn3)n[nH]c2=S)c(Br)c1,"fluorescence, percent of control (lower = inhibition)",[6],23.2%
same,"GTP binding, percent of control",[2],60.1%
same,outcome,[3],inactive
same,"GTP binding signal, raw median fluorescence (lower = inhibition) (MCF (arbitrary fluorescence units))",[4],190
same,outcome,[5],inactive
NC(N)=NS(=O)(=O)c1ccc(NC(=S)NC(=O)c2ccc3c(c2)OCO3)cc1,outcome,[1],inactive
same,"fluorescence, percent of control (lower = inhibition)",[6],44.3%
same,"GTP binding, percent of control",[2],97.7%
same,outcome,[3],inactive
same,outcome,[5],inactive
Cc1cc(C(=O)Oc2ccccc2C(=O)O)c(C)o1,outcome,[1],inactive
same,"fluorescence, percent of control (lower = inhibition)",[6],61.1%
same,outcome,[5],inactive
NS(=O)(=O)c1ccc(N2N=C(c3ccccc3)CC2c2ccccc2)cc1 (centres undefined),outcome,[1],inactive
same,"GTP binding, percent of control",[2],68% and 97.6%
same,outcome,[3],inactive
same,"GTP binding signal, raw median fluorescence (lower = inhibition) (MCF (arbitrary fluorescence units))",[4],223 and 99.4
same,outcome,[5],inactive
COc1cc(SC#N)ccc1N=Cc1c(C)[nH]n(-c2ccc(C)c(C)c2)c1=O,outcome,[1],inactive
same,"fluorescence, percent of control (lower = inhibition)",[6],44.7%
same,"GTP binding, percent of control",[2],83%
same,outcome,[3],inactive
same,outcome,[5],inactive
O=C(NCc1ccc2c(c1)OCO2)c1ccc(CSCc2cccc(Cl)c2)o1,"fluorescence, percent of control (lower = inhibition)",[6],31%
same,"GTP binding, percent of control",[2],76.4%
same,outcome,[3],inactive
same,"GTP binding signal, raw median fluorescence (lower = inhibition) (MCF (arbitrary fluorescence units))",[4],266
same,outcome,[5],inactive
COc1ccc(C(=O)/C=C/Nc2ccc(S(=O)(=O)Nc3nc(C)cc(C)n3)cc2)cc1OC,outcome,[1],inactive
same,"fluorescence, percent of control (lower = inhibition)",[6],39.1%
same,"GTP binding, percent of control",[2],80%
same,outcome,[3],inactive
same,outcome,[5],inactive
Cc1ccc(C(=O)COC(=O)c2ccc3c(c2)C(=O)N(c2cccc4ncccc24)C3=O)cc1,"GTP binding signal, raw median fluorescence (lower = inhibition) (MCF (arbitrary fluorescence units))",[4],151
Cc1cc(C(=O)Cn2nc(C(=O)O)c3ccccc3c2=O)c(C)n1-c1ccc(OC(F)F)cc1,"fluorescence, percent of control (lower = inhibition)",[6],28.1%
same,"GTP binding, percent of control",[2],75.5%
same,outcome,[3],inactive
same,outcome,[5],inactive
COc1ccc(OC)c(-c2c3cc(O)c(=O)cc-3oc3cc(O)c(O)cc23)c1,"GTP binding signal, raw median fluorescence (lower = inhibition) (MCF (arbitrary fluorescence units))",[4],137
CC(C)C(NCc1c(Cl)cccc1Cl)C(=O)O (centres undefined),"GTP binding, percent of control",[2],81.2%
same,outcome,[5],inactive
Cc1cccc2cc(CN(Cc3cccs3)C(c3nnnn3C3CCCC3)C(C)C)c(=O)[nH]c12 (centres undefined),"GTP binding, percent of control",[2],60.6%
same,outcome,[3],inactive
same,"GTP binding signal, raw median fluorescence (lower = inhibition) (MCF (arbitrary fluorescence units))",[4],207
same,outcome,[5],inactive
